The list is not random: actives were taken first. Their share in the collection is about 7%.
D3 ag: activates the human D3 dopamine receptor; P35462; D3R DiscoveRx beta-arrestin cells, luminescence, 90 min; max activation, %; hit rate 0.58% among 410,000; AID 652048; in the data active = max activation above about 30%; also: 0% is about no effect
Target sequence (P35462 whole entry, looked up): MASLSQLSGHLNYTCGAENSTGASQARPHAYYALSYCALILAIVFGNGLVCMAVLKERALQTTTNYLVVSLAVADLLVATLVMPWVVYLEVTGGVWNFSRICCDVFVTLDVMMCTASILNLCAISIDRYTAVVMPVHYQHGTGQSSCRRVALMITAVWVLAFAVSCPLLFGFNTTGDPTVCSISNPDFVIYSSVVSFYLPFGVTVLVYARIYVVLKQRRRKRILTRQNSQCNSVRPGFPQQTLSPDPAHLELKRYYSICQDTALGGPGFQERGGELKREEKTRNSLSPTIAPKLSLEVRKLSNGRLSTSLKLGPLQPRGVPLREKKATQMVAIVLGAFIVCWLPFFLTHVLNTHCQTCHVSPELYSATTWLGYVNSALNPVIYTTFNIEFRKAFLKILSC
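Agonist-mode cell screen: cells plated at 1500/well and incubated overnight at 37 °C, then exposed to library compounds for 90 min at 37 °C. Detection reagent was added for 30–60 min at room temperature, and luminescence was read.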
Integrin act MD: activates integrin-mediated alleviation for muscular dystrophy; alpha7betagal myoblasts, beta-gal FDG fluorescence, 48 h; Potency, µM (top dose mostly 38.3 µM), without a hit: at the top dose activation, most hits filed as activators; hit rate 0.064% among 350,000;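 also: potency is read from the fitted curve at half-maximal effect; 100% = response of the positive control SU9516; nearly all actives have a fitted effect of over 60% in size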
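Alpha7betagal+/- myoblasts (passage 13) were plated 16-24 hr, then exposed to compounds (1:260 dilution of DMSO stock) for 48 hours at 37C. After MPER lysis, β-galactosidase reporter activity was read as FDG fluorescence (ex 480/em 540) after 30 minutes.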
IL1B secr inh: inflammasome signaling inhibition, IL-1 beta readout. THP-1 LPS/ATP IL-1B secretion, AlphaLISA, 16 h; active compounds read low. activity change, % at 57.5 µM. hit rate 4.7% among 360,000; in the data active = activity change below about -50%; inconclusive = mostly about -30% to -49%; also: % is scaled to controls: 0 for no effect and ±100 for the full control effect
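Secreted IL-1B measured by AlphaLISA bead assay after 16 h compound exposure of THP-1 cells; compounds (final up to 57.5 uM) added 1 h before LPS (250 ng/mL) and ATP (1.25 mM) stimulation; lower signal means less secretion.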
DRD3 antagonist: blocks the human D3 dopamine receptor; P35462; D3R cells, DiscoveRx beta-arrestin luminescence, antagonist mode; active compounds read low; max response, negative = inhibition, %; hit rate 2.5% among 360,000; in the data active = max response below about -50%; inconclusive = no clear call, values can overlap the other calls; also: % is scaled to controls: 0 for no effect and ±100 for the full control effect
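Cells plated overnight at 1500 cells/well, then exposed to library compounds with dopamine controls for 90 minutes at 37 degrees C. DiscoveRx reagent added for 30–60 minutes at room temperature; luminescence read, quantitative HTS format.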
ATXN viability: viability counter-screen for ATXN expression inhibitors. S2 cells (HEK-293 line with an ATXN2-luciferase reporter) viability, CellTiter-Fluor protease fluorescence, 24 h. Potency, µM (doses to about 56.7 µM), usual class: cytotoxic. hit rate 0.49% among 400,000; also: potency is read from the fitted curve at half-maximal effect; nearly all actives have a fitted effect of over 40% in size
ATXN2 expr inh: ATXN2 expression inhibition; HEK-293 ATXN2-luciferase reporter, luminescence, 24 h; Potency, µM (doses to about 57 µM), for the others: top-dose activity change, negative = inhibition, most hits filed as inhibitors; hit rate 0.72% among 360,000; AID 1745845; also: potency is read from the fitted curve at half-maximal effect; % is scaled to controls: 0 for no effect and ±100 for the full control effect; nearly all actives have a fitted effect of over 55% in size
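ATXN2-luciferase reporter cells (luciferase flanked by upstream and downstream ATXN2 gene portions) were treated 24 h at 37 °C with compounds at up to 57 uM. SteadyGlo luminescence gave expression; GF-AFC fluorescence gave viability.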
* hit, by the source's call; i = inactive; ? = inconclusive; . = not tested or not shown; [ ] = another dose, or the depositor's remark. Unless noted, calls follow the shape of the dose curve; as a rule, active = well fitted curve in the direction sought with a large enough effect; inconclusive = small, poorly fitted or top-dose-only effect, or another doubt; inactive = no such curve, though single readings can be large; an effect the other way counts as inactive or inconclusive.

SMILES	D3 ag	Integrin act MD	IL1B secr inh	DRD3 antagonist	ATXN viability	ATXN2 expr inh
BrC(=C\c1ccccc1)/C=N/N1CCN(c2ccccn2)CC1	-4.2	9.5%	-85.1*	-13.2	i	-29.8%
CC(C(=O)Nc1ccc(F)cc1Cl)N1CCN(S(=O)(=O)c2cccs2)CC1 (stereo not drawn)	-10.1	39.2%	?	2.7	i	-23.5%
CCOC(=O)C1(Cc2ccccc2C)CCCN(C(=O)CN2CCCCC2=O)C1 (stereo not drawn)	58.5*	11.8%	32.6	-21.1	i	16.8%
C#CCNC(=O)C[C@@H]1C[C@@]2(C(=O)OCC)CCC=C2N(CCC2=CCCCC2)C1=O	-4.1	.	3.1	-10.4	i	-1.6%
S=C(NCCc1ccc(Cl)cc1)NC1CCCC1	-8.6	-11.8%	3.1	-17.3	i	-5.9%
COC(=O)Cc1ccc(OC2(C)CCN(Cc3csc4ccccc34)C2)cc1 (stereo not drawn)	-24.6	.	22.8	-85.8*	i	-12.1%
CC(=O)c1ccc(N2CCN(C(=O)c3ccc(NC4=NC5CS(=O)(=O)CC5S4)cc3)CC2)cc1 (stereo not drawn)	-3.4	3.5%	-11.3	-10.6	i	-11.9%
O=C(NCCc1ccc(F)cc1)C(=O)NCC1CCCN1S(=O)(=O)c1ccccc1 (stereo not drawn)	4.7	1.2%	-79.7*	26.7	?	-30.8%
COc1ccc(CC(N)c2csc(NC(=O)Nc3ccccc3Oc3ccccc3)n2)cc1 (stereo not drawn)	4.8	.	?	36.1	.	?
CCN(CC)CCN1CCN(c2cncc(-c3ccc4ccccc4c3)n2)CC1	-15.1	.	-59.5*	?	?	-22.7%
CCSCCc1nnc(NC(=O)Nc2cccc(C(F)(F)F)c2)s1	8.2	-59.6%	-69.3*	20.9	i	?
C=CCNC1=C2C[C@@H](C)C[C@H](OC)[C@H](O)[C@@H](C)/C=C(\C)[C@H](OC(N)=O)[C@@H](OC)/C=C\C=C(/C)C(=O)NC(=CC1=O)C2=O	1.3	.	.	.	.	.
CC(=O)Nc1ccc(NC(=O)COC(=O)/C(=C/c2ccccc2)n2nnnc2C)cc1	1.6	-14.0%	-75.7*	7.7	?	-35.4%
COc1ccc(CCNC(=O)COC(=O)c2cc(S(=O)(=O)N3CCCC3)ccc2O)cc1	5.6	4.8%	15.6	10.1	i	6.2%
O=C(N/N=C/c1cn(-c2ccccc2)nc1-c1cc2ccccc2o1)c1cccnc1	-9.2	-3.8%	-222.3*	-6.0	i	.
COc1ccc(Br)cc1CN(C)C(C)C(=O)Nc1cc([N+](=O)[O-])ccc1OC (stereo not drawn)	-17.1	-13.8%	33.4	-3.4	i	-12.1%
COc1ccccc1NC(=S)Nc1ccccn1	-3.0	-5.3%	-58.2*	4.5	i	27.6%
COc1ccc(Cl)cc1NC(=O)CN1c2ccccc2CC1C (stereo not drawn)	-3.0	?	21.2	1.7	i	-17.8%
O=C1Nc2cc(C(=O)NCCN3CCCCCC3)ccc2S/C1=C\c1ccccc1	-4.2	-83.5%	-92.6*	-27.3	?	.
CCOc1cc(C(=S)N2CCC(O)CC2)ccc1OS(=O)(=O)c1ccc(Br)cc1	8.6	-13.6%	-82.4*	22.6	?	1.5%
O=C(Nc1ccc(Br)cc1)c1ccc(Br)c(S(=O)(=O)N2CCCCC2)c1	2.3	.	.	.	?	-15.4%
CC(C)(C)c1ccc(C2=NC(=O)C(CC(=O)O)S2)cc1 (stereo not drawn)	-7.8	?	-10.7	-8.3	i	9.9%
CCc1ccc(NC(=O)CSc2nc(-c3cccc(OC)c3)nc3c2Cc2c(CO)cnc(C)c2O3)cc1	0.5	.	.	.	.	.
CCOC(=O)c1c(C)n(C)c2ccc(OCC(O)CN3CCN(C)CC3)cc12 (stereo not drawn)	-12.6	-15.6%	-20.1	0.0	i	-15.8%
Cc1onc(-c2ccccc2Cl)c1C(=O)Nc1nc2c(s1)CCCC2	0.0	-21.2%	-10.7	12.3	i	37.1%
Cc1ccsc1C(=O)C1CCCN(Cc2cc(F)ccc2-n2cccn2)C1 (stereo not drawn)	-18.4	-5.1%	-18.8	-61.7*	i	?
COc1ccc(/C=N/NC(=O)Nc2cccc3nsnc23)cc1OC	17.5	6.5%	-15.2	43.5	i	-36.1%
COc1ccc(C(N)c2csc(Nc3ccc(C(=O)c4ccccc4)cc3)n2)cc1 (stereo not drawn)	8.9	.	-27.7	39.5	?	?
COc1ccc(C2C3=C(CC(C)(C)CC3=O)Oc3ncn(Cc4ccco4)c(=N)c32)cc1 (stereo not drawn)	10.2	-15.4%	-59.6*	-12.8	i	-15.4%

Compound activity: PubChem, National Center for Advancing Translational Sciences (NCATS)
